NCOA1 inh = inhibitors of human steroid receptor coactivator 1 (SRC1); HEK293 GAL4-SRC1 luciferase reporter, luminescence; inhibition, % at 3.6 µM; 360,000 tested, 0.12% active; AID 588354;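 active = inhibition above the campaign mean plus 3 SD, with each screening campaign given its own cutoff, cut at about 60% in these data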;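 also: 0% = DMSO treated cells and 100% = gossypol at 36 µM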
LRH-1 inv ag = suppresses constitutive activity of human LRH-1; HEK293T StAR-luciferase reporter, LRH-1 transfected, 24 h; 360,000 tested, 0.13% active; AID 602396; inhibition, % at 3.6 µM; O00482;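 active = inhibition above the mean inhibition of all tested compounds plus 3 SD, cut at about 73% in these data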;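 also: 0% = DMSO wells and 100% = reporter-only cells lacking LRH-1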
COUP-TFII inh = inhibitors of human COUP-TFII (NR2F2); inhibition, % at 8.6 µM; P24468; AID 686940; 370,000 tested, 0.7% active; HEK293T NGFI-A luciferase reporter, luminescence;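 active = inhibition above a per-plate cutoff, mean inhibition of test wells between control levels plus 3 SD, cut at about 38% in these data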;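 also: cells cotransfected with COUP-TFII expression vector driving the NGFI-A reporter; 0% = median of COUP-TF2 test wells and 100% = reporter-only cells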
NCOA2 inhibitor = human SRC2 (NCOA2) inhibition. AID 651957. inhibition, % at 9 µM. Q15596. 370,000 tested, 0.17% active. HEK293 GAL4-SRC2 luciferase reporter, luminescence;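 active = inhibition above the mean inhibition of all tested compounds plus 3 SD, set per campaign, cut at about 52% in these data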;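 also: 0% = DMSO treated cells and 100% = cells given Gossypol at 36 µM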
NCOA3 inh = inhibitors of human steroid receptor coactivator 3 (SRC3); Q9Y6Q9; inhibition, % at 3.6 µM; 360,000 tested, 0.17% active; HEK293 GAL4-SRC3 luciferase reporter, luminescence;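 active = inhibition above a per-campaign cutoff, the mean of all compounds plus 3 SD, cut at about 60% in these data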;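 also: 0% = DMSO-treated cells and 100% = gossypol-treated cells at 36 µM; higher means less SRC3-driven luciferase light from the GAL4 reporter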
* hit, by the source's call; . = no result shown. A selection: hits, their analogues and other compounds. The true share with any hit is near 0.81%.

SMILES	NCOA1 inh	LRH-1 inv ag	COUP-TFII inh	NCOA2 inhibitor	NCOA3 inh
COc1cccc(C2c3c(ncn(-c4ccccc4)c3=N)Oc3ccc4ccccc4c32)c1 (centres undefined)	.	.	8	.	.
CCS(=O)(=O)Nc1ccc2c(c1)C(=O)N(C)[C@@H]1CC[C@H](CC(=O)N[C@@H]3CCN(Cc4ccccc4)C3)O[C@H]1CO2	.	.	-13	17	.
O=C(Nc1ccc(Oc2ccccc2)nc1)C1CCN(Cc2ccccc2)CC1	8	6	18	14	6
Cc1ccc(-c2noc(CSc3nnc(-c4ccncc4)n3-c3ccc(C)cc3)n2)cc1	-1	-1	-1	7	-12
Cc1nc2ccc(NS(=O)(=O)c3ccc4c(c3)OCCO4)cc2s1	17	41	65*	25	13
Cc1nnc(SC(=O)N2c3ccccc3Sc3ccccc32)s1	17	31	-6	60*	65*
Cc1ccc(NC(=O)Cc2ccc(Cl)c(Cl)c2)cc1S(=O)(=O)N(C)C	5	15	-6	-6	11
Cn1nc(C(F)(F)F)c(C#N)c1N1CCN(c2ccccc2)CC1	41	0	24	36	37
COc1ccc(-c2nnn(CC(=O)N(Cc3ccccc3Cl)C(C(=O)NCC3CCCO3)c3ccco3)n2)cc1OC (centres undefined)	-11	-14	7	95*	11
Cc1ccc(NC(=O)c2cc(S(=O)(=O)NCC3CCCO3)ccc2F)cc1 (centres undefined)	-4	-14	-9	2	-4
CCOC(=O)c1csc(NC(=O)C2CCCN(S(=O)(=O)c3ccc(Br)s3)C2)n1 (centres undefined)	.	.	16	0	.
O=C1Cc2c([nH]c3ccc([N+](=O)[O-])cc23)-c2ccccc2N1	-9	7	38*	35	73*
CCC1(O)C(=O)OCc2c1cc1n(c2=O)Cc2cc3c(N)cccc3nc2-1 (centres undefined)	35	92*	22	28	80*
CCN=C1NN=C(c2cc(C)n(CCc3ccccc3)c2C)CS1	-11	-1	4	-25	-25
COc1cc(C=CC(=O)c2ccccc2)cc(OC)c1OC	23	27	-3	14	45
O=C(CCCN1C(=O)/C(=C/c2ccccc2Cl)SC1=S)NNC(=O)c1ccc(Cl)cc1	19	6	15	58*	12
COc1ccc(C(C(=O)NC2CCCC2)n2c(Cc3cc(F)cc(F)c3)nc3ccccc32)cc1 (centres undefined)	.	19	10	12	.
COc1ccccc1C=CC(=O)C=Cc1ccccc1OC	-55	-6	50*	7	2
COc1cccc(CNc2nc(NC(C)C)nc3ccsc23)c1OC	2	8	21	13	10
CCC1(O)C(=O)OCc2c1cc1n(c2=O)Cc2cc3cc(O)ccc3nc2-1 (centres undefined)	51	92*	35	34	78*
NC(=S)NN=Cc1nccc2c(C(F)(F)C(F)(F)C(F)(F)F)cccc12	92*	97*	28	47	93*
c1ccc2c(c1)[nH]c1c(N3CCC4(CC3)OCCO4)ncnc12	4	8	.	.	2
C=CCn1c(C)cc(C(=O)CN2C(=O)c3ccccc3S2(=O)=O)c1C	87*	88*	.	.	88*
CC(=O)NC(c1ccc(C(C)C)cc1)c1ccc2cccnc2c1O (centres undefined)	68*	90*	-25	35	82*
COc1ccccc1C(=O)Nc1nc(-c2ccc(S(=O)(=O)N3CCOCC3)cc2)cs1	85*	82*	72*	74*	89*
SMILES	NCOA1 inh	LRH-1 inv ag	COUP-TFII inh	NCOA2 inhibitor	NCOA3 inh
COc1ccc(/C=C2\SC(=S)N(CCCC(=O)Nc3ccc(O)cc3)C2=O)cc1	9	11	21	60*	19
CC(=O)Nc1ccc(-c2ccnc3c2CC(C)(C(=O)NCc2ccco2)O3)cc1 (centres undefined)	9	23	2	1	10
N#Cc1sc2nccc(Nc3ccccc3)c2c1N	72*	42	36	42	64*
CC(=NNC(=S)N1CC2CCC(CC2)C1)c1cnccn1	77*	8	-1	-29	78*
CC(=O)C1=C(c2ccc(Br)cc2)C(=O)c2ccccc2C1=O	91*	85*	71*	70*	92*
COc1ccc(NC(=O)C2CCN(S(=O)(=O)c3ccc4c(c3)NC(=O)C(C)S4)CC2)cc1 (centres undefined)	6	3	14	14	-16
CC(O)CNc1ncnc2nc[nH]c12 (centres undefined)	7	-12	1	-10	-22
FC(F)(F)c1ccc(Cl)c(CN2CCN(c3ncc(Cc4ccccc4)cn3)CC2)c1	.	.	1	27	.
O=C(Nc1ccc(Cc2ccncc2)cc1)C1CCC(N2C(=O)C3CC=CCC3C2=O)CC1 (centres undefined)	-35	-27	8	27	-20
CCOc1ccccc1NC(=O)CSc1nnc(SCc2ccccc2)s1	.	.	11	15	.
O=C(c1ccc(F)cc1)C(CN1CCOCC1)c1ccccc1 (centres undefined)	6	8	3	52	74*
CN1CCN(c2ncnc3scc(-c4ccccc4Cl)c23)CC1	45	35	24	31	63*
Cc1nc2ccc(NC(=O)c3cc(Cl)ccc3F)cc2c(=O)[nH]1	.	.	-13	-43	.
O=S(=O)(c1ccc(N=C2NN=C(c3cc(F)ccc3F)CS2)cc1)N1CCOCC1	-15	5	41*	-9	23
CC(C)(C)c1ccc(C(=O)CCC(=O)OCC(=O)NCCc2ccc(S(N)(=O)=O)cc2)cc1	-3	26	29	54*	-2
COC(=O)C1=C(CN2CCc3ccccc32)NC(=O)NC1c1cc(C)ccc1C (centres undefined)	-22	11	11	2	8
CC(=NNC(=S)N1CCN(C2CCCCCC2)CC1)c1ccccn1	73*	65	32	27	69*
C[C@@]12C(=O)OC(=O)[C@]1(C)C1CCC2O1	53	59	66*	61*	71*
COc1cccc(/C=N/NC(=O)c2c(C)nc3ccc(Br)cn23)c1O	78*	99*	.	.	79*
CCCCc1c(-c2ccccc2OC)ncn1Cc1c(Cl)cccc1Cl	.	.	3	-3	.
COc1ccc(CC(=O)Nc2cccc(-c3nnc(-c4ccccc4)o3)c2)cc1OC	36	-54	-2	61*	51
COC(=O)[C@]12C[C@H](CC(=O)N3CCCC3)C(=O)N(CCc3ccc(OC)c(OC)c3)C1=C[C@H](C1CCCC1)O[C@@H]2C	.	.	2	22	.
O=C(CSc1nnc(-c2ccccc2)n1-c1ccccc1)Nc1ccccc1-c1ccccc1	.	.	22	2	.
O=C1C=CC(=C(c2ccc(O)cc2)c2ccc(O)cc2)C=C1	59	81*	31	41	53
CC(C)CC(=O)/C(=C\c1ccc(Cl)cc1Cl)n1cncn1	47	27	.	.	71*
CCCCCCCCCCCCCCCC[N+](C)(C)CC	14	32	12	17	17
CCOc1ccc(-n2c(COc3ccccc3)nnc2SCC(=O)Nc2ccc3c(c2)OCCO3)cc1	.	.	-3	21	.

Source: PubChem
